Experimental findings from PubChem BioAssay (Tox21) are described below.

Results filed as inconclusive are left out. Entries that show only a call come without a potency. The source made the active and inactive calls. Calls come from the whole dose curve; as a rule, active = well fitted cell-killing curve with a large enough effect in the repeat runs; inconclusive = weak or mixed curves, or effect the other way; inactive = flat fitted curve, though single readings scatter.

The nature of this experiment: cAMP Responsive Elements (CRE) small molecule agonists, cell-based qHTS assay: qHTS cell viability counter screen (AID 2060914). Note: nearly all actives have a fitted effect of over 50% in size. Conditions: CRE-bla HEK293T viability, CellTiter-Glo luminescence, 5 h; series mostly up to 92.4 µM. An outline of the steps:
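HEK 293T CRE-bla; DMEM + 10% dialyzed FBS, 25 mM HEPES; 18 h pre-incubation; compound 3 h, 37 °C/5% CO2; CellTiter-Glo added after reporter read; luminescence after 30 min RT.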
On the technique in general: In qHTS, concentration-response curves come from the screen itself.
For `COC(=O)C1=C(C)NC(C)=C(C(=O)OCC(C)C)C1c1ccccc1[N+](=O)[O-]` (configuration not stated), the Potency entry is “inactive”.

With `COc1nc(C)nc(NC(=O)NS(=O)(=O)c2ccccc2OCCCl)n1`, the Potency entry was “inactive”.

For `C=CC(C)(CCC=C(C)C)OC(=O)CC(C)C` (configuration not stated), the Potency entry was “inactive”.

Regarding `c1ccc(SSc2ccccc2)cc1`, the Potency result was “inactive”.

Turning to `CC(C)(C)NCC(O)COc1cccc2c1C[C@H](O)[C@H](O)C2` (some centres not stated), the Potency entry was “inactive”.

As to `CCCCCCOC(=O)CCCCC`, the Potency entry was “inactive”.

Turning to `OCCCCCCCl`, the Potency result was “inactive”.

For `OCCCc1cccnc1`, the Potency result was “inactive”.

On to `N[C@@H](Cc1cc(I)c(Oc2cc(I)c(O)c(I)c2)c(I)c1)C(=O)O`, for which the Potency result was “inactive”.

As for `COc1ccc2cc([C@H](C)C(=O)O)ccc2c1`, the Potency result was “inactive”.

As for `CCOC(=N)CC(=O)OCC`, the Potency result is “inactive”.

As for `CCC(C)(CCCC(C)C)OC(C)=O` (configuration not stated), the Potency entry is “inactive”.

For `CN(C)CC/C=C1/c2ccccc2COc2ccc(CC(=O)O)cc21`, the Potency result is “inactive”.

Turning to `Oc1ccc(C(O)CNCCCCCCNCC(O)c2ccc(O)c(O)c2)cc1O` (configuration not stated), the Potency entry is “inactive”.

For `COc1nc(N)nc2c1ncn2[C@@H]1O[C@H](CO)[C@@H](O)[C@@H]1O`, the Potency entry was “inactive”.

On to `CCCCCCCCCCCCCCN(C)C`, for which the activity change, negative = cytotoxicity was -15% [at 18.9 µM] (inactive).

Regarding `CC(O)C#CC(C)O` (configuration not stated), the Potency result is “inactive”.
